Dicer inh – human Dicer pre-microRNA cleavage inhibition; cat-ELCCA pre-miR-21 Dicer processing, chemiluminescence; stronger effect = higher value; z-score at 25 µM; actives 6% (n = 47,000); AID 1347074; in the data active = z-score above about 3, passing the limit was not always enough;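 also: plate controls were vehicle for no effect and no enzyme for full effect; higher signal means more uncleaved substrate so more Dicer inhibition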
Target sequence (Q9UPY3 whole entry, looked up): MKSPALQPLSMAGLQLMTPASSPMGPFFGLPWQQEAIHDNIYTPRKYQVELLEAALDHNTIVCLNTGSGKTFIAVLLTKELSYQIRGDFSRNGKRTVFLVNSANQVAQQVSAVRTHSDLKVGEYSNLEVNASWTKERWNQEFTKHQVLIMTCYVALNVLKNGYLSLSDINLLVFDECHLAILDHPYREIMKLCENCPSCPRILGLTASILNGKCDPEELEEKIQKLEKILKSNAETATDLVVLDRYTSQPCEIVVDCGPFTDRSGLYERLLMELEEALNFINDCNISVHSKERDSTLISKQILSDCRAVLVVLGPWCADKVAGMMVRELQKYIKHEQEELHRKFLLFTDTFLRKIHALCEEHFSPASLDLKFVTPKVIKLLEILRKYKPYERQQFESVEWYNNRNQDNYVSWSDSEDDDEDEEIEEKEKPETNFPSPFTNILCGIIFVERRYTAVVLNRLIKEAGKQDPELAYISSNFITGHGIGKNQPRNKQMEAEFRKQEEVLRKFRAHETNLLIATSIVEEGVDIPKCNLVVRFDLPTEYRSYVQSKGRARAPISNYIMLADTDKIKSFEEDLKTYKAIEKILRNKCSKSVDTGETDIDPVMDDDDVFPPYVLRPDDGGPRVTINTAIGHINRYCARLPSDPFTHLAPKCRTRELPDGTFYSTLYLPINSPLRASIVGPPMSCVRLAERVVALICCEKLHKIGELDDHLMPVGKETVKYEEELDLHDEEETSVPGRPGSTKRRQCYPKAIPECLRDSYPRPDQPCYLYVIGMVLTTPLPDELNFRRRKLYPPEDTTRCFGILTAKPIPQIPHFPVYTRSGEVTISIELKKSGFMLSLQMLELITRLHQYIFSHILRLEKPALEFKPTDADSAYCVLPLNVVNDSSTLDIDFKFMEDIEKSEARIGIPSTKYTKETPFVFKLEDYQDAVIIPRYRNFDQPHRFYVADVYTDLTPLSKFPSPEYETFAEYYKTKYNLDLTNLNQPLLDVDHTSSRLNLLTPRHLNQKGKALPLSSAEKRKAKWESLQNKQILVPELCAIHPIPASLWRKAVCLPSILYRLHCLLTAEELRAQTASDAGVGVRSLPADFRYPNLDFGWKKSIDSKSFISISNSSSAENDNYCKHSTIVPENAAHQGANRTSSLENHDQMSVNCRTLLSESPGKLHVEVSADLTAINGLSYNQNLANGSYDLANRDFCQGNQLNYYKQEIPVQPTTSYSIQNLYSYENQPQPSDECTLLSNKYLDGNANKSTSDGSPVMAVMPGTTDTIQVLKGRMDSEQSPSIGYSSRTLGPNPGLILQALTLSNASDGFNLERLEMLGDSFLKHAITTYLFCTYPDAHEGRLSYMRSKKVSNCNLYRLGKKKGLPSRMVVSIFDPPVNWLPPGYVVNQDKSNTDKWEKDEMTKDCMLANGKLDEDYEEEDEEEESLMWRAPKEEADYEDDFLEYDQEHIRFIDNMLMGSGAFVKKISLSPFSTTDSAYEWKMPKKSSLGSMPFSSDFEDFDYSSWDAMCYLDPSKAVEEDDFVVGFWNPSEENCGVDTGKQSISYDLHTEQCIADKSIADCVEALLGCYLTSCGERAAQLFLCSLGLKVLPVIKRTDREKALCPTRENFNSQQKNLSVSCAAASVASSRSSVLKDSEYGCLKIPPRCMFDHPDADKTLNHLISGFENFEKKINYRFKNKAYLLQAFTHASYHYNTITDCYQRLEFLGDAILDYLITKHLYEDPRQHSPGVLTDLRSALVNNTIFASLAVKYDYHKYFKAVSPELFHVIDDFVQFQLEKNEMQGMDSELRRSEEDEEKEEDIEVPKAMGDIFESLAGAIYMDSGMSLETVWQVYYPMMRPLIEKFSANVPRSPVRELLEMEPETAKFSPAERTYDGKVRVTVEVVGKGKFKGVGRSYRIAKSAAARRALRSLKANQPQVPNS
* = called active by the depositor. This excerpt belongs to a sample that is enriched for hits.

What do the screens show for `CC(O)(CS(=O)(=O)c1ccc(F)cc1)C(=O)Nc1ccc(C#N)c(C(F)(F)F)c1` (stereo not drawn)?
Dicer inh: 0.92

Results for Fc1cccc(CN2CCN(Cc3ccccc3F)CC2)c1 ?
Dicer inh: -0.3

What do the screens show for `FC(F)(F)c1ccc(N2CCNCC2)nc1`?
Dicer inh: -0.41

What do the screens show for `Oc1ccc(Br)cc1CN1CCN(Cc2ccc(F)cc2)CC1`?
Dicer inh: 3.31*

Results for CC(C)C1(O)c2ccccc2-c2ncccc21 (stereo not drawn) ?
Dicer inh: -0.69

How did CC1(C)CN=C(Nc2ccccc2)S1 do in these assays?
Dicer inh: 3.04*

Results for CC12CCC3(C=C1CCC1C2CCC2(C)C(O)CCC12)OCCO3 (stereo not drawn) ?
Dicer inh: 0.81

How did CCCc1nc(SCC(=O)c2ccc(Cl)cc2)nc(OC(=O)N(C)C)c1C do in these assays?
Dicer inh: 10.5

How did Fc1ccc(CNC2CN3CCC2CC3)cc1 (stereo not drawn) do in these assays?
Dicer inh: 3.09*

Results for C/C(=C\c1ccc([N+](=O)[O-])cc1)[N+](=O)[O-] ?
Dicer inh: 2.74

How did CC1(C)CN=C(Nc2cccc(C(F)(F)F)c2)S1 do in these assays?
Dicer inh: -1.09

What do the screens show for `CCc1cc2c(OC(=O)N(C)C)ncnc2s1`?
Dicer inh: 0.05

Results for Cc1nc2c(Br)cc(Br)cc2c(=O)n1-c1cccc(C(F)(F)F)c1 ?
Dicer inh: -0.26

Results for Clc1cccc(CN2CCN(Cc3cccc(Br)c3)CC2)c1 ?
Dicer inh: 1.31

Results for CSc1ncccc1C1=N/C(=C\c2ccc(Cl)cc2)C(=O)O1 ?
Dicer inh: -0.36

Results for O=C1NC(=O)C(=Cc2ccc(Cl)cc2Cl)C(=O)N1 ?
Dicer inh: -2.89

Results for O=C(NC(=S)Nc1ccccc1OC(F)(F)F)Oc1ccccc1 ?
Dicer inh: -4.46

Results for CC(=O)CC(c1ccc([N+](=O)[O-])cc1)c1c(OC(C)=O)c2ccccc2oc1=O (stereo not drawn) ?
Dicer inh: -0.15

How did Cc1nc2ccccc2c(=O)n1-c1cc(F)c(F)cc1F do in these assays?
Dicer inh: -0.79

What do the screens show for `O=c1c2ccccc2nc(/C=C/c2ccc([N+](=O)[O-])o2)n1-c1ccc(O)cc1`?
Dicer inh: 0.79

How did CCC1=C[C@@H]2CN3CCc4c([nH]c5ccccc45)[C@@](C(=O)OC)(C2)[C@@H]13 do in these assays?
Dicer inh: -1.35

How did N#CC(C#N)=NNc1c(Cl)cc(C(F)(F)F)cc1Cl do in these assays?
Dicer inh: -0.79

What do the screens show for `Cc1ccc(-n2c(C)nc3cc(Cl)ccc3c2=O)cc1Cl`?
Dicer inh: -1.02

What do the screens show for `COc1ccccc1N1CCN(Cc2ccccc2F)CC1`?
Dicer inh: -1.59

How did O=C(CNC1CCCCC1)c1ccc(O)c(O)c1 do in these assays?
Dicer inh: 10.3*

What do the screens show for `COc1ccc(-n2c(/C=C/c3ccc([N+](=O)[O-])o3)nc3ccccc3c2=O)cc1`?
Dicer inh: 0.32

What do the screens show for `Cc1cccc(CNCCc2c[nH]c3ccccc23)c1`?
Dicer inh: 0.46

How did O=C(O)C1C2c3ccccc3C(c3ccccc32)C1C(=O)O (stereo not drawn) do in these assays?
Dicer inh: -0.48

How did Oc1ccc(Br)cc1CN1CCN(Cc2cccc(F)c2)CC1 do in these assays?
Dicer inh: 7*

What do the screens show for `Cc1[nH]nc2c1C1(CCN(C)CC1)C(C#N)=C(N)O2`?
Dicer inh: -8.23

How did O=c1c2ccccc2nc(/C=C/c2ccc(O)cc2)n1-c1ccc(O)cc1 do in these assays?
Dicer inh: 1.72

How did CC(Nc1ccc([N+](=O)[O-])c2cccnc12)C12CC3CC(CC(C3)C1)C2 (stereo not drawn) do in these assays?
Dicer inh: -0.7

What do the screens show for `Cc1ccc2[nH]c(=S)n(-c3ccc(Br)c(C)c3)c(=O)c2c1`?
Dicer inh: 1.72

Results for CSc1ccc(CN2CCN(Cc3cc(Br)ccc3O)CC2)cc1 ?
Dicer inh: 6.13*

What do the screens show for `COc1ccccc1CN1CCN(Cc2cc(Br)ccc2O)CC1`?
Dicer inh: 8.04*

How did CNC(=O)O/N=C1\CC(C)(C)Cc2csc(SC)c21 do in these assays?
Dicer inh: 2.63

How did CC1CN=C(Nc2cccc(C(F)(F)F)c2)S1 (stereo not drawn) do in these assays?
Dicer inh: 0.02

Results for CC1CC(O)(c2ccccc2)C(C)CN1C (stereo not drawn) ?
Dicer inh: 3.58*

Results for CC(=O)c1ccc(Cl)c(-n2c(=S)[nH]c3ccccc3c2=O)c1 ?
Dicer inh: -0.99

How did NCCCNc1ccc([N+](=O)[O-])c2cccnc12 do in these assays?
Dicer inh: 0.82

Results for O=C1NC(=O)C(O)(c2c[nH]c3ccccc23)C(=O)N1 ?
Dicer inh: 1.12

Results for CSc1ccc(CN2CCN(Cc3ccc(F)cc3)CC2)cc1 ?
Dicer inh: 2.41

What do the screens show for `O=c1c2ccc(Cl)cc2[nH]c(=S)n1-c1ccc(Cl)c(Cl)c1`?
Dicer inh: -1.36

Results for COc1ccc(/C=C2\C(=O)C3CCN2CC3)c(OC)c1OC ?
Dicer inh: 0.35

How did O=C1/C(=C/c2ccc(-c3ccccc3)cc2)N2CCC1CC2 do in these assays?
Dicer inh: -1.06

What do the screens show for `O=c1c2ccccc2nc(/C=C/c2ccc([N+](=O)[O-])o2)n1-c1ccccc1Cl`?
Dicer inh: -0.34

What do the screens show for `CC12CCC3(C[C@@H]1CCC1C2CCC2(C)C1CC[C@]2(C)O)OCCO3` (stereo partly drawn)?
Dicer inh: 0.6

How did C/C(=C\c1ccc(Cl)cc1Cl)[N+](=O)[O-] do in these assays?
Dicer inh: 5.34

How did COc1cccc(CNC2CN3CCC2CC3)c1OC (stereo not drawn) do in these assays?
Dicer inh: -1.2

What do the screens show for `CNC(=O)O/N=C(C)/C=C/c1ccccc1`?
Dicer inh: -0.58

Results for CN1C2CCC1CC(=NOC(=O)c1ccco1)C2 ?
Dicer inh: -0.45

How did Cc1ccc2nc(C(F)(F)F)n(-c3ccc(Cl)cc3)c(=O)c2c1 do in these assays?
Dicer inh: 1.76

What do the screens show for `OCC12COC3c4ccccc4C(OC1)N32` (stereo not drawn)?
Dicer inh: 5.63*

What do the screens show for `COc1ccc(Br)c(NC2=NCCS2)c1`?
Dicer inh: -0.17

How did COc1ccc2oc3c(c2c1)NC(=O)CN=C3c1ccc(F)cc1 do in these assays?
Dicer inh: 3.32*

How did CN(C)C(=O)Oc1noc2ccc(Cl)cc12 do in these assays?
Dicer inh: 0.46

How did CC(=O)OC1CCC2(C)C3CCC4(C)C(OC(C)=O)CCC4C3CC(O)[C@@]2(O)C1 (stereo partly drawn) do in these assays?
Dicer inh: 0.87

Results for c1ccc(CN2CCN(C3CCCCC3)CC2)cc1 ?
Dicer inh: 3.12*

What do the screens show for `Cc1ccccc1-n1c(/C=C/c2ccc([N+](=O)[O-])o2)nc2ccccc2c1=O`?
Dicer inh: 5.55*

What do the screens show for `Cc1ccc(S(=O)(=O)N2CCCCC2c2cccnc2)cc1` (stereo not drawn)?
Dicer inh: -0.61

What do the screens show for `O=C1CN=C(c2ccccc2)c2oc3ccccc3c2N1`?
Dicer inh: -1.19

How did COCc1cc(OC(=O)N(C)C)nc(Cc2c(Cl)cccc2Cl)n1 do in these assays?
Dicer inh: 0.6

How did Cc1cc(NC(=O)Oc2ccccc2)no1 do in these assays?
Dicer inh: 0.81

Results for C[C@@]12C[C@H](O)CCN1CCc1ccccc12 ?
Dicer inh: 0.35

Results for O=C1/C(=C\c2ccc(C(F)(F)F)cc2)N2CCC1CC2 ?
Dicer inh: 0.28

From PubChem
